Only some compounds are listed: those with a hit (about 1.5% of all), similar ones and a draw of the others.
IL1B cytotox = toxic to HUVEC cells under IL-1B stimulation; HUVEC cell count loss, Hoechst imaging, IL-1B stimulated; cell count reduction, % at 2 µM; 0.41% of 94,000 active;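 active = cell count reduction more than 3 SD above the screen-wide mean, cut at about 70% in these data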;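 note: normalized per plate to untreated control cells as the no-loss baseline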
IL1B NFkB pot = enhances IL-1B driven NFkB nuclear translocation; HUVEC IL-1B NFkB p65 nuclear translocation imaging; activation, % at 2 µM; 0.3% of 94,000 active; AID 819;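 active = activation above 40%, about the mean plus 3 SD, also judged a hit on visual image review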;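 note: percent activation is computed from the nuclear over cytoplasmic p65 intensity ratio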
VCAM1 TNFa inh = reduces TNF alpha induced VCAM1 expression in HUVEC | HUVEC TNFa-induced VCAM-1 immunofluorescence, high-content imaging | inhibition, % at 2 µM | 0.48% of 95,000 active | AID 802;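 active = inhibition above the batch mean plus 3 SD, with images confirmed as a hit by eye, cut at about 37% in these data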;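 note: 0% = TNF-stimulated DMSO wells and 100% = unstimulated control wells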
HUVEC tox TNFa = toxic to HUVEC cells under TNF alpha stimulation; HUVEC TNFalpha-stimulated, Hoechst cell count, imaging; cell count reduction, % at 2 µM; 0.17% of 93,000 active;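 active = cell count reduction exceeding the screen mean by over 5 SD, scaled to untreated wells per plate, cut at about 78% in these data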;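 note: cells counted after 24 h of TNF alpha exposure following the 1 h pretreatment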
NFkB transloc inh = blocks IL-1B driven NFkB nuclear translocation in HUVEC cells | HUVEC IL-1B NFkB p65 nuclear translocation imaging | inhibition, % at 2 µM | 0.43% of 94,000 active;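 active = inhibition above about 30% together with a positive call from visual inspection of the well image, limit read from the data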;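 note: nuclear over cytoplasmic p65 intensity ratio measured by imaging; 0% = IL-1B stimulated DMSO wells and 100% = unstimulated DMSO wells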
The depositor's hits bear a star; ? = inconclusive; . = no result given.

SMILES	IL1B cytotox	IL1B NFkB pot	VCAM1 TNFa inh	HUVEC tox TNFa	NFkB transloc inh
O=C(Cn1ncc(Cl)c(Cl)c1=O)c1ccc(Cl)cc1	-165.0	-15.7	16.0	15.8	15.7
O=C(NC1(C(F)(F)F)NC(=O)N(c2ccc(F)c(Cl)c2)C1=O)c1ccncc1 (stereo unspecified)	87.8*	-96.2	9.8	.	-0.7
COc1ccc(OC)c(-c2nc3c(C)n[nH]c(=O)c3[nH]2)c1	-8.9	?	23.8	-0.7	-47.6
CCNc1nc(NCC)n2c(SCc3ccc(F)cc3)nnc2n1	2.5	1.1	91.4*	87.9*	-1.1
O=C(CCC(=O)Nc1ccc(Oc2ccccc2)cc1)NCCO	2.8	6.7	-8.4	-9.9	-6.7
O=C1CCC(=O)N1CCc1c[nH]c2ccccc12	-12.1	-1.0	3.4	-7.7	1.0
C=CCn1c(CCC(=O)O)ccc1-c1ccccc1	-19.4	5.0	-6.8	2.6	-5.0
CCN(CC)CCN1C(=O)C(=O)/C(=C(/O)c2cnn(-c3ccccc3)c2C)C1c1cccnc1 (stereo unspecified)	-1.3	-15.1	17.4	-20.2	15.1
Cc1nc2sc(C(c3ccc(Cl)cc3)N3CC(C)OC(C)C3)c(O)n2n1 (stereo unspecified)	13.3	-4.3	36.5*	37.1	4.3
CC(C)CCNC(=O)Cn1c(NCCC(C)C)nc2c1c(=O)n(C)c(=O)n2C	8.4	9.9	6.6	-2.3	-9.9
CCOC(=O)C1=C(C)NC(C)=C(C(=O)OCC)C1c1sccc1C	-7.6	8.3	15.8	-25.0	-8.3
O=C(c1ccco1)N1CCN(c2nc(C(F)(F)F)nc3c2nnn3Cc2ccccc2)CC1	11.5	40.7*	-0.4	-1.1	-40.7
CC(=O)CCc1c[nH]c2c(C(=O)O)cccc12	-5.1	-41.0	-9.5	5.7	41.0*
O=C1CC(=O)N(Cc2ccco2)C(=S)N1	5.4	-31.5	1.1	56.1	31.5*
CCCOc1cccc(C(=O)Nc2cccnc2)c1	-18.8	40.1*	11.9	-17.5	-40.1
CCCCCOC(=O)Nc1nnc(CCCCC)s1	90.2*	-22.7	-10.4	0.8	22.7
CN(C)C(=O)C1(c2ccccc2)CCN(S(=O)(=O)c2ccccc2)CC1	90.2*	26.0	16.8	-13.0	-26.0
CN(C)c1ccc(CNC23CC4CC(CC(C4)C2)C3)cc1	-2.9	-3.3	-3.8	-4.4	3.3
CCOC(=O)C(NC(=O)c1ccc(Cl)cc1Cl)(Nc1ccc(C)cc1)C(F)(F)F (stereo unspecified)	-2.5	3.1	-7.5	0.3	-3.1
O=c1ccc(Oc2nc(N3CCOCC3)nc(N3CCOCC3)n2)nn1-c1ccccc1	-12.1	-12.8	98.7*	89.6*	12.8
COC(=O)COc1ccc(=O)n(-c2ccccc2)n1	9.8	12.8	.	98.9*	-12.8
COc1ccccc1NC(=O)N1CCc2[nH]c3ccc(Cl)cc3c2C1	-29.7	-5.1	14.2	-23.8	5.1
CCCOc1cccc(C(=O)Nc2cccc(NC(=O)c3ccco3)c2)c1	2.8	0.0	7.0	-3.5	0.0
[O-]/[N+](=C\c1ccccc1)[C@@H]1CCCC[C@@H]1/[N+]([O-])=C/c1ccccc1	93.1*	-12.1	17.7	-30.3	12.1
Cc1ccc(C(=O)NCc2nnc(SCC(=O)Nc3sc4c(c3C#N)CCCC4)n2C)cc1	82.2*	33.2	14.2	-7.9	-33.2
SMILES	IL1B cytotox	IL1B NFkB pot	VCAM1 TNFa inh	HUVEC tox TNFa	NFkB transloc inh
CCC1=NNc2cccc3c(OC)ccc1c23	-84.8	40.5*	-14.9	-32.2	-40.5
CSC(=NC#N)N1CCN(c2cccc(Cl)c2)CC1	5.1	-4.4	8.6	-13.0	4.4
COc1ccc(C2=Nn3c(nnc3-c3ccccn3)SC2)cc1OC	-220.0	17.7	-0.8	-30.6	-17.7
COc1cccc(S(=O)(=O)Nc2ccc(C(=O)N3CCOCC3)cc2)c1	-42.7	15.5	-9.8	-12.8	-15.5
O=[N+]([O-])c1ccc(Sc2nc3ccccc3o2)c([N+](=O)[O-])c1	-9.6	16.2	73.2*	34.8	-16.2
COc1cc(C2Nc3ccc4ncccc4c3C3=C2C(=O)CC(C)(C)C3)cc(OC)c1O (stereo unspecified)	-1.3	-9.6	-13.0	-26.0	9.6
CCCc1cc(=O)[nH]c(SCC(=O)N2CCN(S(=O)(=O)c3ccc(C)cc3)C2)n1	-10.4	0.8	13.5	-40.3	-0.8
Cc1onc(-c2c(Cl)cccc2Cl)c1C(=O)N1CCc2ccccc2C1	1.0	-2.5	-1.0	18.5	2.5
